Measured values reported in PubChem BioAssay (Tox21).
Inconclusive results are not listed. Active and inactive are the calls of the source. Unless noted, calls come from the whole dose curve; as a rule, active = well fitted curve in the direction sought with a large enough effect in the repeat runs; inconclusive = weak or mixed curves; inactive = no such curve, though single readings can be large; an effect the other way counts as inactive or inconclusive.

Assays:
[1] = qHTS assay for small molecule agonists of the p53 signaling pathway (AID 651631; calls by dose curve; note: nearly all actives have a fitted effect of over 15% in size)
Method in brief: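 Readout was fluorescence from the LiveBLAzer FRET substrate, applied for 2 h at room temperature after 16 h compound exposure at 37 °C. Cells were the p53RE-bla HCT-116 line, with beta-lactamase driven by p53 response elements.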

[2] = qHTS assay for small molecules that induce genotoxicity in human embryonic kidney cells expressing luciferase-tagged ATAD5 (AID 651632); note: nearly all actives have a fitted effect of over 15% in size
Method in brief: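 Reporter cells (HEK293T) express luciferase-tagged ATAD5, a protein that accumulates after DNA damage. Treat 16 hr at 37C/5% CO2, add Amplite, wait 30 min at RT, and read luminescence.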

[3] = qHTS assay for small molecule agonists of the p53 signaling pathway - cell viability (AID 651633; calls by dose curve; note: series mostly up to about 83 µM; nearly all actives have a fitted effect of over 30% in size)
Method in brief: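 Viability counter-read: CellTiter-Glo luminescence (30 min, room temperature) in the same p53RE-bla plates. These plates had been exposed to compounds for 16 h at 37 C.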

[4] = qHTS assay for small molecules that induce genotoxicity in human embryonic kidney cells expressing luciferase-tagged ATAD5 - cell viability (AID 651634; calls by dose curve; note: nearly all actives have a fitted effect of over 25% in size)
Method in brief: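 Seeding of 2,000 HEK293T ATAD5-luciferase cells per well preceded pin-tool compound transfer. Plates sat 15.5 hr at 37C under 5% CO2, then fluorescence was read after 30 min with CellTiter-Fluor.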

[5] = qHTS assay for small molecule disruptors of the mitochondrial membrane potential - cell viability (AID 720634; calls by dose curve;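 note: human HepG2 liver cancer cells; series mostly up to about 83 µM; nearly all actives have a fitted effect of over 20% in size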)
Method in brief: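 Measuring cytotoxicity alongside mitochondrial potential, the screen quantified ATP by luminescence in HepG2 cells after 1 hr compound incubation and a 30 min room-temperature CellTiter-Glo step.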

[6] = qHTS assay for small molecule disruptors of the mitochondrial membrane potential (AID 720635)
Method in brief: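 Mitochondrial membrane potential tracked with Mito-MPS dye, red aggregates (ex 540/em 590 nm) against green monomers (ex 490/em 535 nm). Compound treatment 1 hr at 37C, dye 30 min in HepG2.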

[7] = qHTS assay to test for compound auto fluorescence at 590 nm (red) in HepG2 cells (AID 720674)
Method in brief: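 Red autofluorescence (Ex/Em 540/590 nm, Rose Bengal sodium equivalents) was measured in HepG2 cells, 2,000 per well in MEM plus 10% FBS, plated overnight at 37 C. Readings were taken 1 hr after adding 23 nL compound or DMSO, at 37 C and 5% CO2.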

[8] = qHTS assay to test for compound auto fluorescence at 535 nm (green) in HepG2 cells (AID 720675)
[9] = qHTS assay to test for compound auto fluorescence at 590 nm (red) in HEK293 cells (AID 720679)
Method in brief: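 Using HEK293 cells at 2,000 per well, the screen added 23 nL of each compound after cell attachment and incubated overnight (37C, 5% CO2). The plate reader then captured red-label fluorescence, Ex/Em 540/590nm.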

[10] = qHTS assay to test for compound auto fluorescence at 535 nm (green) in HEK293 cells (AID 720680)
[11] = qHTS assay to test for compound auto fluorescence at 460 nm (blue) in HEK293 cell free culture (AID 720681)
Method in brief: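 Blue fluorescence (Ex 405/Em 460 nm, triamterene-equivalent) was read immediately after pin transfer of compound or DMSO into medium (DMEM, 10% FBS) without cells.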

[12] = qHTS assay to test for compound auto fluorescence at 535 nm (green) in HEK293 cell free culture (AID 720682)
Method in brief: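 Compounds were pin-transferred into cell-free DMEM with 10% FBS, and green fluorescence was read at excitation 485 nm and emission 535 nm. Intensities were expressed as fluorescein-equivalent values.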

[13] = qHTS assay to test for compound auto fluorescence at 590 nm (red) in HepG2 cell free culture (AID 720684)
Method in brief: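 Plate contents were MEM with 10% FBS plus test compound or DMSO, no cells. Fluorescence was recorded with 540 nm excitation and 590 nm emission.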

[14] = qHTS assay to test for compound auto fluorescence at 460 nm (blue) in HepG2 cell free culture (AID 720685)
Method in brief: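 Compound (23 nL) or DMSO pinned into cell-free MEM with 10% FBS; blue fluorescence read at 405/460 nm excitation/emission, expressed as auto-fluorescence equivalency to triamterene.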

[15] = qHTS assay to test for compound auto fluorescence at 535 nm (green) in HepG2 cell free culture (AID 720686)
[16] = qHTS assay to test for compound auto fluorescence at 460 nm (blue) in HepG2 cells (AID 720687)
Method in brief: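 Blue-channel autofluorescence (Ex/Em 405/460 nm, triamterene-equivalent) was measured after 1 hr compound exposure at 37 C, 5% CO2. Cells were HepG2, plated overnight at 37 C in MEM plus 10% FBS.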

[17] = target: Glucocorticoid receptor (Homo sapiens) (UniProt P04150); test: qHTS assay to identify small molecule agonists of the glucocorticoid receptor (GR) signaling pathway (AID 720691; active = well fitted activation curve with a large enough effect in the signal ratio in the repeat runs, not every such curve was filed as active; the % refers to the signal ratio)
Method in brief: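 Reporter read-out: fluorescence intensity following 2 h room-temperature LiveBLAzer B/G FRET substrate loading. Prior step: GR-bla HeLa cells held 4 h, then treated 18 h at 37 C.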

[18] = target: Glucocorticoid receptor (Homo sapiens) (UniProt P04150); test: qHTS assay to identify small molecule antagonists of the glucocorticoid receptor (GR) signaling pathway (AID 720692; active = well fitted inhibition curve with a large enough effect in the signal ratio in the repeat runs, not every such curve was filed as active; the % refers to the signal ratio)
Method in brief: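 Dexamethasone (5 nM final) stimulated a stably integrated GRE-beta-lactamase reporter in HeLa cells during 18 h co-incubation with compounds; signal was quantified as fluorescence intensity of B/G FRET substrate after 2 h.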

[19] = qHTS assay to identify small molecule antagonists of the glucocorticoid receptor (GR) signaling pathway - cell viability counter screen (AID 720693); note: nearly all actives have a fitted effect of over 55% in size
[20] = qHTS assay for identifying genotoxic compounds that show differential cytotoxicity against isogenic chicken DT40 cell lines with known DNA damage response pathways - wild type cell line (AID 743012); note: nearly all actives have a fitted effect of over 60% in size
Method in brief: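 Using parental DT40 (300 cells/well), compounds delivered in DMSO incubate 40 h at 37 C/5% CO2. CellTiter-Glo reagent then stands 30 min at room temperature, and luminescence gives cell viability.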

[21] = qHTS assay for identifying genotoxic compounds that show differential cytotoxicity against isogenic chicken DT40 cell lines with known DNA damage response pathways - Rad54/Ku70 mutant cell line (AID 743015); note: nearly all actives have a fitted effect of over 60% in size
[22] = qHTS assay to identify small molecule antagonists of the androgen receptor (AR) signaling pathway - cell viability counter screen (AID 743033; note: nearly all actives have a fitted effect of over 45% in size)
[23] = qHTS assay to identify small molecule antagonists of the androgen receptor (AR) signaling pathway using the MDA cell line - cell viability counter screen (AID 743041; note: nearly all actives have a fitted effect of over 45% in size)
Method in brief: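 R1881-driven MDA-kb2 AR-luc cells, 3,000/well, were dosed with library compounds for 16 h; cell health came from CellTiter-Fluor fluorescence in the reporter wells.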

[24] = qHTS assay to identify small molecule antagonists of the thyroid receptor (TR) signaling pathway - cell viability counter screen (AID 743064); note: nearly all actives have a fitted effect of over 50% in size
Method in brief: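 In-well cytotoxicity read by CellTiter-Fluor (30 min, 37 C) following 23.5 h exposure of GH3 cells bearing a TRE-luciferase sensor. Compounds were added alongside 1 nM (final) T3 to drive TR transactivation.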

[25] = qHTS assay to identify small molecule antagonists of the thyroid receptor (TR) signaling pathway (AID 743065); note: series mostly up to about 70 µM; nearly all actives have a fitted effect of over 55% in size
Method in brief: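 Antagonism measured as loss of luciferase signal in GH3 cells stably carrying a TRE-luciferase reporter, co-treated with compound and T3 (1 nM final) for 23.5 h at 37 C. Viability was read in the same well by CellTiter-Fluor.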

[26] = qHTS assay to identify small molecule antagonists of the estrogen receptor alpha (ER-alpha) signaling pathway - cell viability counter screen (AID 743074; calls by dose curve;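 note: HEK293 cells carrying ER-alpha-UAS-bla reporter stimulated with 17beta-estradiol; nearly all actives have a fitted effect of over 45% in size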)
[27] = target: Estrogen receptor (Homo sapiens) (UniProt P03372); test: qHTS assay to identify small molecule agonists of the estrogen receptor alpha (ER-alpha) signaling pathway (AID 743075; calls by dose curve;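 note: HEK293 GripTite cells with ER-alpha and UAS-driven beta-lactamase reporter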)
[28] = target: Estrogen receptor (Homo sapiens) (UniProt P03372); test: qHTS assay to identify small molecule agonists of the estrogen receptor alpha (ER-alpha) signaling pathway using the BG1 cell line (AID 743079); note: nearly all actives have a fitted effect of over 20% in size
[29] = qHTS assay to identify small molecule antagonists of the estrogen receptor alpha (ER-alpha) signaling pathway using the BG1 cell line (AID 743080; calls by dose curve;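 note: BG1 cells stimulated with 17beta-estradiol alongside compound; series mostly up to about 70 µM; nearly all actives have a fitted effect of over 25% in size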)
Method in brief: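 Quantitative HTS on the Tox21 10K library: BG1 cells with endogenous ER-alpha and ERE-luciferase reporter, 17beta-estradiol stimulation, 21.5 h compound exposure, luminescence endpoint with parallel fluorescence cytotoxicity counter-read.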

[30] = qHTS assay to identify small molecule antagonists of the estrogen receptor alpha (ER-alpha) signaling pathway using the BG1 cell line - cell viability counter screen (AID 743081);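 note: compound given together with 17beta-estradiol as the ER stimulus; series mostly up to about 70 µM; nearly all actives have a fitted effect of over 45% in size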
[31] = target: Aromatase (Homo sapiens) (UniProt P11511); test: qHTS assay to identify aromatase inhibitors (AID 743083); note: series mostly up to about 70 µM; nearly all actives have a fitted effect of over 55% in size
[32] = qHTS assay to identify aromatase inhibitors - cell viability counter screen (AID 743084);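 note: cells stimulated with testosterone during compound exposure; nearly all actives have a fitted effect of over 55% in size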
[33] = target: Aryl hydrocarbon receptor (Homo sapiens) (UniProt P35869); test: qHTS assay to identify small molecule that activate the aryl hydrocarbon receptor (AhR) signaling pathway (AID 743085);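 note: HG2L7.5c1 human HepG2 liver cells with stably integrated DRE-driven firefly reporter; series mostly up to about 70 µM; nearly all actives have a fitted effect of over 15% in size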
Method in brief: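 Luminescence (ONE-Glo) from a dioxin-responsive-element luciferase reporter in HG2L7.5c1 HepG2 cells after 24 hr compound exposure at 37C; viability measured by CellTiter-Fluor fluorescence beforehand.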

[34] = qHTS assay to identify small molecule that activate the aryl hydrocarbon receptor (AhR) signaling pathway - cell viability counter screen (AID 743086)
Method in brief: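 Cytotoxicity counter screen: CellTiter-Fluor signal (30 min, 37 C) in 4000 HepG2 cells/well carrying the DRE-luciferase reporter, following 24 h compound exposure at 37 C.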

[35] = qHTS assay to identify small molecule phospholipidosis (PLD) inducers (AID 1259344; active = well fitted curve in the direction sought with a large enough effect; an effect the other way counts as inactive or inconclusive)
Method in brief: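 Fluorescent phospholipid staining (LipidTOX Red) measured by automated microscopy in fixed HepG2 cells after 24 h treatment; nuclei counterstained with Hoechst 33342; amiodarone as reference inducer.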

[36] = target: Nuclear receptor subfamily 1 group I member 2 (Rattus norvegicus) (UniProt Q9R1A7); test: Rat pregnane X receptor (rPXR) activation by small molecules, qHTS assay (AID 1346983); settings: rPXR luciferase reporter cells, One-Glo luminescence, 24 h; max activation: stronger effect = higher value; note: nearly all actives have a fitted effect of over 20% in size
Method in brief: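 Luminescent readout (One-Glo luciferase, 30 min room temperature) followed 24 hr compound treatment at 37 C of rPXR cells plated 2,000 per well and preincubated 5hr; qHTS format with compounds delivered in DMSO.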

[37] = target: Nuclear receptor subfamily 1 group I member 2 (Homo sapiens) (UniProt O75469); test: CYP3A4 induction through human pregnane X receptor (PXR) by small molecules, qHTS assay (AID 1346984); note: nearly all actives have a fitted effect of over 40% in size
Method in brief: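 qHTS, concentration-response format: HepG2 DPX-2 line, PXR/CYP3A4-luc. Exposure 24 h, 37C. Substrate Luciferin-IPA 3uM final, 3 h. Detection One-Glo, 30 min RT.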

[38] = target: Nuclear receptor subfamily 1 group I member 2 (Homo sapiens) (UniProt O75469); test: Human pregnane X receptor (PXR) activation by small molecules, qHTS assay (AID 1346985); note: nearly all actives have a fitted effect of over 40% in size
Method in brief: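 DPX-2 cells (HepG2 co-transfected with a PXR response element and a CYP3A4-promoter luciferase construct) were seeded at 2,000 per well, rested 5 hr at 37C, then exposed to DMSO-dissolved compounds for 24 hr. Activation was read as luciferase luminescence.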
% is set by controls: 0 for no effect and ±100 for the full control effect.

Estrogen receptor (Homo sapiens), sequence (P03372 whole entry, looked up): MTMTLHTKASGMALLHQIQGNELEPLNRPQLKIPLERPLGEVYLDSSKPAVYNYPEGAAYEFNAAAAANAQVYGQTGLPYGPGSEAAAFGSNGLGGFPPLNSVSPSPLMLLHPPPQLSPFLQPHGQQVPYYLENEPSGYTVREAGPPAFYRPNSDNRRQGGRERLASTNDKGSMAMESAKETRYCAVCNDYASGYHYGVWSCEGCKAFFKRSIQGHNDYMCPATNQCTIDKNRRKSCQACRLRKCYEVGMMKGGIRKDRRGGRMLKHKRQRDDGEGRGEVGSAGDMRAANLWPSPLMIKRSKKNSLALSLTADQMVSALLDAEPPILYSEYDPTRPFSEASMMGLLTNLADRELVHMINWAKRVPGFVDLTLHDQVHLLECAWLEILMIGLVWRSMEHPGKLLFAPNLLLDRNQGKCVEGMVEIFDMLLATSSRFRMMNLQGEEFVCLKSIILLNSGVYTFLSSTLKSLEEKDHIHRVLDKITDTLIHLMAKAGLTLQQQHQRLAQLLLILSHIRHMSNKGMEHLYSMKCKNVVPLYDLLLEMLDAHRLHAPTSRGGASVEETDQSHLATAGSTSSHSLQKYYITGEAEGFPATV
Glucocorticoid receptor (Homo sapiens), sequence (P04150 whole entry, looked up): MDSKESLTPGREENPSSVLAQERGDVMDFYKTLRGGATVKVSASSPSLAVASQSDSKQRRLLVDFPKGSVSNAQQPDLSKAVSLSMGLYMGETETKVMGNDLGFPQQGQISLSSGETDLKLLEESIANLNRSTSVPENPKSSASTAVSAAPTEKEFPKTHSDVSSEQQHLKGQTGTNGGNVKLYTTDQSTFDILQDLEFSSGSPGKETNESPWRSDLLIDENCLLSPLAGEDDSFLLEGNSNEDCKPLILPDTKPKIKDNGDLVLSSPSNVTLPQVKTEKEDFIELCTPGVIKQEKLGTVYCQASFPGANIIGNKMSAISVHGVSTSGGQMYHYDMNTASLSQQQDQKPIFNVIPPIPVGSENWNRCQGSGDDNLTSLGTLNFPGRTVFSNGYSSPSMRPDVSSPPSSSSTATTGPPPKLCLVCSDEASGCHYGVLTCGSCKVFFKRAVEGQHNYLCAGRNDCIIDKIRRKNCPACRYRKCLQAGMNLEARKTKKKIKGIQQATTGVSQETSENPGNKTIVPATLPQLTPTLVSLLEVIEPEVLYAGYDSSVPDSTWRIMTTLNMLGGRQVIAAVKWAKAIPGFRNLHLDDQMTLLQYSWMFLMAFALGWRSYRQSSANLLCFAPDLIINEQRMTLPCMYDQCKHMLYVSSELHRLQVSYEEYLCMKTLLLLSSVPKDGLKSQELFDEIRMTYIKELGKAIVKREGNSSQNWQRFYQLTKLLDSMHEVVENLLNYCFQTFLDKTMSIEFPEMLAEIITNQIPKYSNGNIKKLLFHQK
Aromatase (Homo sapiens), sequence (P11511 whole entry, looked up): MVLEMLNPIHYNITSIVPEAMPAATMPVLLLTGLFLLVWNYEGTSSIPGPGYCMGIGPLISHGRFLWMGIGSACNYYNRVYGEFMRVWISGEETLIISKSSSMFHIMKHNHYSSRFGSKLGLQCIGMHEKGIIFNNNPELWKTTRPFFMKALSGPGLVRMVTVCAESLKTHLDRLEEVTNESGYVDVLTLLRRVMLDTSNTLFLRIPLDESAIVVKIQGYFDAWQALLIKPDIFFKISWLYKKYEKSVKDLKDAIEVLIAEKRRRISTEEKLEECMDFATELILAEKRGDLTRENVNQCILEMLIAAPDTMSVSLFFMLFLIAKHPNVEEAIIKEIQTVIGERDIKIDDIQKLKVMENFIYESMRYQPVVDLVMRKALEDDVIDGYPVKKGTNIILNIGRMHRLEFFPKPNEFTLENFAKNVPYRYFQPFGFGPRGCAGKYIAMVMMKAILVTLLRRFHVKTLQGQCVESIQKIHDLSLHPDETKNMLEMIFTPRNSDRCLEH
Aryl hydrocarbon receptor (Homo sapiens), sequence (P35869 whole entry, looked up): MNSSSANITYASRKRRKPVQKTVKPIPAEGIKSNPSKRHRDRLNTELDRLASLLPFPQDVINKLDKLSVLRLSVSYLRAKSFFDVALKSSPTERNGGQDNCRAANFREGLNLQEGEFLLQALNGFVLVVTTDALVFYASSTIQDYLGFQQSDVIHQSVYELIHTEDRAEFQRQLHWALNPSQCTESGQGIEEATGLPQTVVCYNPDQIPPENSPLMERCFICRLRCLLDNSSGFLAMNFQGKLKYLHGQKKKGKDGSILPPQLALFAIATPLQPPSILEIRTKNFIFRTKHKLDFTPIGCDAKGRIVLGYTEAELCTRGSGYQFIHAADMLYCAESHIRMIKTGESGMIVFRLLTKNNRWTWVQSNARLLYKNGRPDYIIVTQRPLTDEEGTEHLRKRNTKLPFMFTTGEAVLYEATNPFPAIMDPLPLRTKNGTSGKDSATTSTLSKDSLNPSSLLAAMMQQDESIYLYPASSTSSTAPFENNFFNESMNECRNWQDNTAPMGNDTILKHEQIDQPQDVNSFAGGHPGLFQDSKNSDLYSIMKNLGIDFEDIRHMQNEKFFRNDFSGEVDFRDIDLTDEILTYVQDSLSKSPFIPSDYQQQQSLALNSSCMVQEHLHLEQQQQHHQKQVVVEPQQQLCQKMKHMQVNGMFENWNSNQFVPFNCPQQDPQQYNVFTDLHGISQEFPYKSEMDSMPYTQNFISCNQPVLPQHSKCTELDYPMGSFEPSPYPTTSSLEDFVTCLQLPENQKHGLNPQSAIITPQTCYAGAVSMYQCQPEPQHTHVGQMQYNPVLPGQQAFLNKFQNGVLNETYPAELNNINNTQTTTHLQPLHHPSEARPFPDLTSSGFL
Nuclear receptor subfamily 1 group I member 2 (Rattus norvegicus), sequence (Q9R1A7 whole entry, looked up): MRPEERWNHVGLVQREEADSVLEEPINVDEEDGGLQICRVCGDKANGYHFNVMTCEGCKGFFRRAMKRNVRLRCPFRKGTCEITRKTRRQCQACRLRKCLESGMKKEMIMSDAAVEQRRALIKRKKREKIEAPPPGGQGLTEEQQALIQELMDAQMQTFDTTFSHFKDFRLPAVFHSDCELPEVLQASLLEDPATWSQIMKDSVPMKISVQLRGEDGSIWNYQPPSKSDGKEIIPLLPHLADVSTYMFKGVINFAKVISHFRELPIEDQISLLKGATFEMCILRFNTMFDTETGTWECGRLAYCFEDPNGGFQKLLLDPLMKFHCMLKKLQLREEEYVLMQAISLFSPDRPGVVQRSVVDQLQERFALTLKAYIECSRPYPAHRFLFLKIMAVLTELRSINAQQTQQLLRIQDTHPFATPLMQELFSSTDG

CNC(=O)OCC[N+](C)(C)C
inactive: Potency [1] | Potency [2] | Potency [3] | Potency [4] | Potency [5] | Potency [6] | outcome [7] | Potency [8] | outcome [9] | Potency [10] | Potency [11] | Potency [12] | outcome [13] | Potency [14] | Potency [15] | Potency [16] | Potency [17] | Potency [18] | Potency [19] | Potency [20] | Potency [21] | Potency [22] | Potency [23] | Potency [24] | Potency [25] | Potency [26] | Potency [27] | Potency [28] | Potency [29] | Potency [30] | Potency [31] | Potency [32] | Potency [33] | Potency [34] | Potency [35] | max activation [36] 0.49% | Potency [37] | Potency [38]
